# Assay results as given in PMC7862700, “An all-to-all approach to the identification of sequence-specific readers for epigenetic DNA modifications on cytosine”.
# Legend:
# Test in all cases: DAPPL (digital affinity profiling via proximity ligation, sequencing); 10 mM Tris-HCl pH 7.5, 50 mM NaCl, 1 mM DTT, 4% glycerol, room temperature, 30 min; GST-TFs on glutathione beads, 16-mer random dsDNA library, 0.1% formaldehyde crosslink after washing; high values mean tight binding
# [1] = biological target: T1, FEV (Homo sapiens, UniProt Q99581 1-238); conditions: protein: recombinant; tags: N-terminal GST; dsDNA, one strand shown
# T1 sequence: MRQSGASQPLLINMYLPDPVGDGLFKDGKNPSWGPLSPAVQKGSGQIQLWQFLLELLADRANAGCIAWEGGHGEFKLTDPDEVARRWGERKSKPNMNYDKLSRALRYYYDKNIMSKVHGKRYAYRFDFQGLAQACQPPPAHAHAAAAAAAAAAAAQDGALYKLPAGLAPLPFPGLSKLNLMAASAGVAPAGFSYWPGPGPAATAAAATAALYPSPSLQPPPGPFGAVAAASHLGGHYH
# Procedure, shortened: (§1)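 Yeast served to express human transcription factors as GST fusions, which were then captured on glutathione beads and labelled with DNA barcodes. Pooled with a tag-only sample, they were incubated with 200 nmole of a 16-mer random double-stranded DNA library for 30 min at room temperature in Tris/NaCl/DTT/glycerol buffer, washed, crosslinked with 0.1% formaldehyde, ligated by proximity, amplified by PCR and sequenced. Dividing each hexamer's read frequency for a factor by its frequency for the tag-only sample gives the binding signal.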
# [2] = biological target: ETV5 (Homo sapiens, UniProt P41161 1-510); conditions: protein: recombinant; tags: N-terminal GST; dsDNA, one strand shown
# ETV5, sequence (P41161 whole entry): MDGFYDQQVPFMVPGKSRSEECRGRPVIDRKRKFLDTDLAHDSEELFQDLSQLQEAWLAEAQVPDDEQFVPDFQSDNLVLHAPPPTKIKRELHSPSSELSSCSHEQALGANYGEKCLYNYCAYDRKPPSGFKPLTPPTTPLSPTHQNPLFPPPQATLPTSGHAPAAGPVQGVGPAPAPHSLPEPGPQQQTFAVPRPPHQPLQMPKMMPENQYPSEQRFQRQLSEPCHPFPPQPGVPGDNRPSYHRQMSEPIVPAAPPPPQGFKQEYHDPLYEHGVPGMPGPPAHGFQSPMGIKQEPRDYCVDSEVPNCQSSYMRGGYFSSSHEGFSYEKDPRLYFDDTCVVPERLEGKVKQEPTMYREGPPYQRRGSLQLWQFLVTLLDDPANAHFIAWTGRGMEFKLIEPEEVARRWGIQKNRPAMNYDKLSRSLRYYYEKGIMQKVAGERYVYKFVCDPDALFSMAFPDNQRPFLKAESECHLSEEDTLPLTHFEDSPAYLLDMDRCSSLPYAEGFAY
# Procedure, shortened: as §1
# [3] = biological target: HSF1 (Homo sapiens, UniProt Q00613 1-529); conditions: protein: recombinant; tags: N-terminal GST; chain copies: 3; dsDNA, one strand shown
# HSF1, sequence (Q00613 whole entry): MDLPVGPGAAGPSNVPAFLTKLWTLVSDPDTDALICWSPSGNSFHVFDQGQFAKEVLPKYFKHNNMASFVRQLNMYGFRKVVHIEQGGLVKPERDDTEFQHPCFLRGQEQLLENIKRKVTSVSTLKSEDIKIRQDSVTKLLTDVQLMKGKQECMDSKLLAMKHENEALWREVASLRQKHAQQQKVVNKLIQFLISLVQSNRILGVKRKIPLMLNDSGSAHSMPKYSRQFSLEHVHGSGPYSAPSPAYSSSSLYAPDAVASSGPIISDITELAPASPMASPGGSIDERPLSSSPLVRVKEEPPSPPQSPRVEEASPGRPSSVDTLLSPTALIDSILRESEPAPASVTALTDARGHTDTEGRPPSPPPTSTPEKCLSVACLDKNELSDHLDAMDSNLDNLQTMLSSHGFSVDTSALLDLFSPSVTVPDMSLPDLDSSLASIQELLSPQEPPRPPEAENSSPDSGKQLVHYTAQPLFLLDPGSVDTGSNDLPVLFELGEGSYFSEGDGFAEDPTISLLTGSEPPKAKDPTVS
# Procedure, shortened: as §1
# [4] = biological target: T2, SPIC (Homo sapiens, UniProt Q8N5J4 1-248); conditions: protein: recombinant; tags: N-terminal GST; dsDNA, one strand shown
# T2 sequence: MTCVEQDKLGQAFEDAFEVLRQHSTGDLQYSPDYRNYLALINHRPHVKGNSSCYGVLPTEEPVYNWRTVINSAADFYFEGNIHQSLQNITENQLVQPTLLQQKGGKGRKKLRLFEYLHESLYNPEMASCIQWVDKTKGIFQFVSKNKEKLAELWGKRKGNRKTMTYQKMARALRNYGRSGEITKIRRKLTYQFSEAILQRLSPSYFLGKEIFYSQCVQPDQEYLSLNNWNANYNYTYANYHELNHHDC
# Procedure, shortened: as §1
# [5] = biological target: ELF4 (Homo sapiens, UniProt Q99607 1-663); conditions: protein: recombinant; tags: N-terminal GST; dsDNA, one strand shown
# ELF4, sequence (Q99607 whole entry): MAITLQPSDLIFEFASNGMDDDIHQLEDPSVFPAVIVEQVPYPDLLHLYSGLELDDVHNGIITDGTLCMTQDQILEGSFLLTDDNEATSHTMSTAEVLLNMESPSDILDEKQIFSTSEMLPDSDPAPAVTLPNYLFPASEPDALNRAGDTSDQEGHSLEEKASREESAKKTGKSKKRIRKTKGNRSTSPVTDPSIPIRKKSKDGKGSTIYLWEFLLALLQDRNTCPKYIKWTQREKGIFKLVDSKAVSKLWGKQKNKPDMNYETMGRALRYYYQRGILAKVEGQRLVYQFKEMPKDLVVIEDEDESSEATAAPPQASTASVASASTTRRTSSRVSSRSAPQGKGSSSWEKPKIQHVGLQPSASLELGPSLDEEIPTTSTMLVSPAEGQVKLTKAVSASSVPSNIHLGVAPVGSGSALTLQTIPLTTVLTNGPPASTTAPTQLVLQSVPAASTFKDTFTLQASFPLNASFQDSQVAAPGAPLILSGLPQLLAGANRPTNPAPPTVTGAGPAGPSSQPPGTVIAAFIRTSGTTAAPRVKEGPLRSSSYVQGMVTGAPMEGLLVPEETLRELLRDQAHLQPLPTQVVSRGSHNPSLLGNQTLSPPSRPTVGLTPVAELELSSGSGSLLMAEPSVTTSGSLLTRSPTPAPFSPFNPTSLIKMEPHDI
# Procedure, shortened: as §1
# [6] = biological target: T3, ELK4 (Homo sapiens, UniProt P28324-2 1-405); conditions: protein: recombinant; tags: N-terminal GST; dsDNA, one strand shown
# T3 sequence: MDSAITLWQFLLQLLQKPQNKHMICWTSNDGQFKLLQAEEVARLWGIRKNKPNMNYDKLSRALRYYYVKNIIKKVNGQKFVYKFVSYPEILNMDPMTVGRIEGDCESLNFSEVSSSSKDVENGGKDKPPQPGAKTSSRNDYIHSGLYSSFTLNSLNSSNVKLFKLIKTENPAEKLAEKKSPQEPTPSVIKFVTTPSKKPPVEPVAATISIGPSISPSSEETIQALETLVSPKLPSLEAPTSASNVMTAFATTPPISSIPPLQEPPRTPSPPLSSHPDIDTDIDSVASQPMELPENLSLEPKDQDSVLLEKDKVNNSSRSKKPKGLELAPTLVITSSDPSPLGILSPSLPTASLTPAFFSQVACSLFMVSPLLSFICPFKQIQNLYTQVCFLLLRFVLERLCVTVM
# Procedure, shortened: as §1
# [7] = biological target: T4, ETV2 (Homo sapiens, UniProt O00321 1-342); conditions: protein: recombinant; tags: N-terminal GST; dsDNA, one strand shown
# T4 sequence: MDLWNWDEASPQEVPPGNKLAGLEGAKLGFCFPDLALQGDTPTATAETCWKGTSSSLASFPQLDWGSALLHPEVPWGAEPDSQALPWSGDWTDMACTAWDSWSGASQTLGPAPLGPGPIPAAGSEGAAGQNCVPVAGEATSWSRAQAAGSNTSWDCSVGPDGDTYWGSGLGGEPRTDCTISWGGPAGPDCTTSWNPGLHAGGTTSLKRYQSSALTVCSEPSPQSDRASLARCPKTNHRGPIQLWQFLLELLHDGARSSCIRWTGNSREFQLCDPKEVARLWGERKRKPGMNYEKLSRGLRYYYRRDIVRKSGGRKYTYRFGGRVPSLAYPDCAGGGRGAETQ
# Procedure, shortened: as §1
# [8] = biological target: T5, ELF3 (Homo sapiens, UniProt P78545 1-371); conditions: protein: recombinant; tags: N-terminal GST; dsDNA, one strand shown
# T5 sequence: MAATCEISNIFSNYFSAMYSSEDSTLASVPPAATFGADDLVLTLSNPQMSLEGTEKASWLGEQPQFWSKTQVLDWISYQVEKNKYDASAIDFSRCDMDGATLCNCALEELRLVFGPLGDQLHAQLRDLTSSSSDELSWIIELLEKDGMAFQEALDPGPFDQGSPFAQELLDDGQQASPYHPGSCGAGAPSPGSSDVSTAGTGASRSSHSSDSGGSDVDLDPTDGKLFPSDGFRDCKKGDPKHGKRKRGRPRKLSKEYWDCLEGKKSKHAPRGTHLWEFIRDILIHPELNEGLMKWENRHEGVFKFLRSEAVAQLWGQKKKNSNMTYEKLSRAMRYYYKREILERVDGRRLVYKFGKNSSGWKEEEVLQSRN
# Procedure, shortened: as §1
# [9] = biological target: CRX (Homo sapiens, UniProt O43186 1-299); conditions: protein: recombinant; tags: N-terminal GST; dsDNA, one strand shown
# CRX, sequence (O43186 whole entry): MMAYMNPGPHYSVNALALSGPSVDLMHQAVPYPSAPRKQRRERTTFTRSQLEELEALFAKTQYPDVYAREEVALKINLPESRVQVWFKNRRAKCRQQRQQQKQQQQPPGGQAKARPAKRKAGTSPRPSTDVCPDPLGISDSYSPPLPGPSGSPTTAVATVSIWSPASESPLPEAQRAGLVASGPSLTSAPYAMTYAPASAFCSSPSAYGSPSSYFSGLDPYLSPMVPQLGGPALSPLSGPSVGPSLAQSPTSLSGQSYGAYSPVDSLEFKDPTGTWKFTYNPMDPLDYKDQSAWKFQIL
# Procedure, shortened: as §1
# [10] = biological target: ETV1 (Homo sapiens, UniProt P50549 1-477); conditions: protein: recombinant; tags: N-terminal GST; dsDNA, one strand shown
# ETV1, sequence (P50549 whole entry): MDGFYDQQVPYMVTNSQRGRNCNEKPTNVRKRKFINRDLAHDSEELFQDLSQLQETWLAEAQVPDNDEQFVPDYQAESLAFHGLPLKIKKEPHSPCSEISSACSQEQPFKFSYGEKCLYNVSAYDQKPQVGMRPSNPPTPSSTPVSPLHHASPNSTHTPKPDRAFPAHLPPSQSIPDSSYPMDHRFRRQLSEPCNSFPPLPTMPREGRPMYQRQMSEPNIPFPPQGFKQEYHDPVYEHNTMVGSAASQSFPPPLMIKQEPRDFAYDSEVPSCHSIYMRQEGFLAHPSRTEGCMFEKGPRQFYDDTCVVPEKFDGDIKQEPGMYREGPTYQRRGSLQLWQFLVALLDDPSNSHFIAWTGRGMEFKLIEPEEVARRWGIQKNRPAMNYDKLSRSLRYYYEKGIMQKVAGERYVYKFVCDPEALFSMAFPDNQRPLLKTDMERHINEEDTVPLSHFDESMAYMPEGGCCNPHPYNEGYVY
# Procedure, shortened: as §1
# [11] = biological target: T6, ERF (Homo sapiens, UniProt P50548 1-548); conditions: protein: recombinant; tags: N-terminal GST; dsDNA, one strand shown
# T6 sequence: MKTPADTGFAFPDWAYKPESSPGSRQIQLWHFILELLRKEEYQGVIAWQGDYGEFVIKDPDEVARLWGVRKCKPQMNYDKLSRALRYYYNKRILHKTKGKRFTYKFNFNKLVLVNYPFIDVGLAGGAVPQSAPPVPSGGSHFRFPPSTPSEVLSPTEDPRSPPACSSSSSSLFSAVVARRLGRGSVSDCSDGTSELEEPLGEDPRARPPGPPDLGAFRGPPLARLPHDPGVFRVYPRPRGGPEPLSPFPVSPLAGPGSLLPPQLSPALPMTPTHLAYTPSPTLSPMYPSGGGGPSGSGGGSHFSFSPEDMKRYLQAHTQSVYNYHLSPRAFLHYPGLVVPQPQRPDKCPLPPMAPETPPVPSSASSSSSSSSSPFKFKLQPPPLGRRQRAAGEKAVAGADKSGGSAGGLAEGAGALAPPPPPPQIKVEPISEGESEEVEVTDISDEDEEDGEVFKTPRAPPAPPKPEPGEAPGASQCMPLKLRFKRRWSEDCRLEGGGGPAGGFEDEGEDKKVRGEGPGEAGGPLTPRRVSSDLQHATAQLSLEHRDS
# Procedure, shortened: as §1
# [12] = biological target: T7, ETV3L (Homo sapiens, UniProt Q6ZN32 1-361); conditions: protein: recombinant; tags: N-terminal GST; dsDNA, one strand shown
# T7 sequence: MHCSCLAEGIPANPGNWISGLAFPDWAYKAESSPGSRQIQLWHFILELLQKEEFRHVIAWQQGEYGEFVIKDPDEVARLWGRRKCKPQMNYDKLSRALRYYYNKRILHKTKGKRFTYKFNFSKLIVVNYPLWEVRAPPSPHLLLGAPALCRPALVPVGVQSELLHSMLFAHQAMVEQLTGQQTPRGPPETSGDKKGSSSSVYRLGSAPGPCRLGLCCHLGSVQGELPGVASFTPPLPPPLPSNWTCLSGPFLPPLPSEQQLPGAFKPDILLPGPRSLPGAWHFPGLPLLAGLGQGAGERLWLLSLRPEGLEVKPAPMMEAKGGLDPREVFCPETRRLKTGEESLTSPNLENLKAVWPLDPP
# Procedure, shortened: as §1
# [13] = biological target: T8, ETS2 (Homo sapiens, UniProt P15036 1-469); conditions: protein: recombinant; tags: N-terminal GST; dsDNA, one strand shown
# T8 sequence: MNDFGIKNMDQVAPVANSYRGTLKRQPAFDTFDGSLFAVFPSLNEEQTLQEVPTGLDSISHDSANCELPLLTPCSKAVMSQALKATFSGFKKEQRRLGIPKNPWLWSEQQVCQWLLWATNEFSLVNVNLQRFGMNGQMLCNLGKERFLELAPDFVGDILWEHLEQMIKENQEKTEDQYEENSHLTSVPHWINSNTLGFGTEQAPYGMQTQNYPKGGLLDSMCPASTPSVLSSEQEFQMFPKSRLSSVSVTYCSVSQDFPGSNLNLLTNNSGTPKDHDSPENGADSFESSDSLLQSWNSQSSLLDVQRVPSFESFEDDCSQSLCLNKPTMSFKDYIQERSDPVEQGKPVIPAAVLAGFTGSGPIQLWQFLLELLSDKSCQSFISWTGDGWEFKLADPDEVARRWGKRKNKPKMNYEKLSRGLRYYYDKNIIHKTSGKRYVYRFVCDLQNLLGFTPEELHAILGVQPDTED
# Procedure, shortened: as §1
# [14] = biological target: T9, SPDEF (Homo sapiens, UniProt O95238 1-335); conditions: protein: recombinant; tags: N-terminal GST; dsDNA, one strand shown
# T9 sequence: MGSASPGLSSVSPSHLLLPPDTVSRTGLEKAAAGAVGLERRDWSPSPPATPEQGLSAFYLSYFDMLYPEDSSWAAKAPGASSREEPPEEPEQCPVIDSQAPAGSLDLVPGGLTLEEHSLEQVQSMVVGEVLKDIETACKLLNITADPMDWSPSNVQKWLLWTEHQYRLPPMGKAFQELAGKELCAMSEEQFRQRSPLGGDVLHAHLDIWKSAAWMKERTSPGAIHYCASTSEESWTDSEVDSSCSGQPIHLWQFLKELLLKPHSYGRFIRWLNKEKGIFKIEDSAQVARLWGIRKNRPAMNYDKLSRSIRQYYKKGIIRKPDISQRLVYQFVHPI
# Procedure, shortened: as §1
# [15] = biological target: T10, ETV7 (Homo sapiens, UniProt Q9Y603 1-341); conditions: protein: recombinant; tags: N-terminal GST; dsDNA, one strand shown
# T10 sequence: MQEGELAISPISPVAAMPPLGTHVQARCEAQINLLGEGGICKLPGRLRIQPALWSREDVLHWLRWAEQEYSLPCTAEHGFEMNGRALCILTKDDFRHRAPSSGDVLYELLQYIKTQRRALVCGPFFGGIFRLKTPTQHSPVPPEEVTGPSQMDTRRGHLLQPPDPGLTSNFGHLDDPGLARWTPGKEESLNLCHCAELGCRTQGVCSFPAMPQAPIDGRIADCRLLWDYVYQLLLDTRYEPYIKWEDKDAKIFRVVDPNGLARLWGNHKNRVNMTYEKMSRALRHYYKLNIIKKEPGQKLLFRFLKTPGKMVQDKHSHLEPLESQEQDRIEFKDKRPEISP
# Procedure, shortened: as §1
# [16] = biological target: T11, ELF5 (Homo sapiens, UniProt Q9UKW6-2 1-255); conditions: protein: recombinant; tags: N-terminal GST; dsDNA, one strand shown
# T11 sequence: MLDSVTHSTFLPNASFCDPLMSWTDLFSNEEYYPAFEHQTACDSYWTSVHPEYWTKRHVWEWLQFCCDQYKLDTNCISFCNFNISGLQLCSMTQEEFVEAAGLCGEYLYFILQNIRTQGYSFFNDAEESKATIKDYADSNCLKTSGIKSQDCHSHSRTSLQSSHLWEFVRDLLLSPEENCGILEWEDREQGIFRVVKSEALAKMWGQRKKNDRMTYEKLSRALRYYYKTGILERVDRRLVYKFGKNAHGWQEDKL
# Procedure, shortened: as §1
# [17] = biological target: T12, ETV3 (Homo sapiens, UniProt P41162-2 1-143); conditions: protein: recombinant; tags: N-terminal GST; dsDNA, one strand shown
# T12 sequence: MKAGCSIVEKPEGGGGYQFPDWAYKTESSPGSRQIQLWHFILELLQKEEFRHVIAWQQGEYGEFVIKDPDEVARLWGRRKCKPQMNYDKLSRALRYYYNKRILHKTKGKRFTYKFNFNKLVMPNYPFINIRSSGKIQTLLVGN
# Procedure, shortened: as §1
# [18] = biological target: ETV6 (Homo sapiens, UniProt P41212 1-452); conditions: protein: recombinant; tags: N-terminal GST; dsDNA, one strand shown
# ETV6, sequence (P41212 whole entry): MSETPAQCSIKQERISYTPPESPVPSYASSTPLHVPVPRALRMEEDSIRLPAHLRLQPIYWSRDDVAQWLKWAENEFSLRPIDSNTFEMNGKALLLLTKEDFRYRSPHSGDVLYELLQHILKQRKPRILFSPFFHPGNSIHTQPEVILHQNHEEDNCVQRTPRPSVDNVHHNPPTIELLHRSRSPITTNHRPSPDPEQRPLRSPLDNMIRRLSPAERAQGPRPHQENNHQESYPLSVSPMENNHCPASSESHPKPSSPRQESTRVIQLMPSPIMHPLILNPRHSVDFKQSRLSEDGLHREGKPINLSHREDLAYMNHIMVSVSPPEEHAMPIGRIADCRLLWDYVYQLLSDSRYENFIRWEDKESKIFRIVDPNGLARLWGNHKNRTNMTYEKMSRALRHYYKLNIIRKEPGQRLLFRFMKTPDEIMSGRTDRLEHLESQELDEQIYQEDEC
# Procedure, shortened: as §1
sequence,measurement,setting,value
ATGCCC,binding signal,[1],"1.34 fold enrichment (6-mer frequency, TF over GST control)"
same,binding signal,[2],"1.28 fold enrichment (6-mer frequency, TF over GST control)"
same,binding signal,[3],"1.19 fold enrichment (6-mer frequency, TF over GST control)"
same,binding signal,[4],"1.54 fold enrichment (6-mer frequency, TF over GST control)"
same,binding signal,[5],"1.33 fold enrichment (6-mer frequency, TF over GST control)"
same,binding signal,[6],"1.36 fold enrichment (6-mer frequency, TF over GST control)"
same,binding signal,[7],"1.26 fold enrichment (6-mer frequency, TF over GST control)"
same,binding signal,[8],"1.34 fold enrichment (6-mer frequency, TF over GST control)"
same,binding signal,[9],"1.12 fold enrichment (6-mer frequency, TF over GST control)"
same,binding signal,[10],"1.31 fold enrichment (6-mer frequency, TF over GST control)"
same,binding signal,[11],"1.31 fold enrichment (6-mer frequency, TF over GST control)"
same,binding signal,[12],"1.26 fold enrichment (6-mer frequency, TF over GST control)"
same,binding signal,[13],"1.29 fold enrichment (6-mer frequency, TF over GST control)"
same,binding signal,[14],"1.36 fold enrichment (6-mer frequency, TF over GST control)"
same,binding signal,[15],"1.45 fold enrichment (6-mer frequency, TF over GST control)"
same,binding signal,[16],"1.27 fold enrichment (6-mer frequency, TF over GST control)"
same,binding signal,[17],"1.32 fold enrichment (6-mer frequency, TF over GST control)"
same,binding signal,[18],"1.35 fold enrichment (6-mer frequency, TF over GST control)"
